PubChem BioAssay (NCI)
About 83,000 compounds went through this panel and 20% of them were active in at least one assay; those are over-represented in the sample as a whole.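 Cell lines were cultured in 96-well plates, exposed to a single compound concentration, and assessed for percent growth 48 hours later.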 Values without a mark were called inactive. The source made the active and inactive calls.

Each compound was assayed on UACC-62 melanoma (assay: NCI-60 one-dose screen, 48 h (100 = growth as untreated, 0 = no growth, -100 = all killed)). Details: 10 µM unless noted.
Experimental: Growth inhibition of the UACC-62 human tumor cell line is measured as a screen for anti-cancer activity. Cells are grown in 96 well plates and exposed to the test compound for 48 hours. Compounds are tested at a single concentration, which is 10^-5 M for most compounds. The reported endpoint is percent growth (GI% or GIPRCNT), where numbers from 0 - 100% represent growth inhibition, and numbers from -100% - 0 represent cell death. For example, a value of 40 represents 60% growth inhibition. A value of 0 means no net growth occurred over the course of the experiment. A value of -40 indicates 40% of cells at the beginning of the experiment died by the end of the experiment. A value of -100 means all cells are dead at the end of the experiment.
NCI-60 Human Tumor Cell Lines Screen was performed using the standard one-dose NCI protocol, which is described in more detail at https://dtp.cancer.gov/discovery_development/nci-60/default.htm.
Compounds with GIPRCNT values below 10 were considered active. Activity score was based on GIPRCNT using the following formula: […]
Score is 0 for GIPRCNT values of 100 or above, 50 for GIPRCNT values of 0, and 100 for GIPRCNT values of -100.
`COc1ccc(-c2nc(-c3nc4cc(C)c(C)cc4[nH]3)cc3c2[nH]c2ccccc23)cc1` was tested, and the growth was -0.969% (active).
`Cc1ccc(S(=O)(=O)NCCNc2nccc(-c3c(-c4cccc(N)c4)nc4sccn34)n2)cc1` showed a growth of 79.4%.
In the case of `COc1cc(/C=C/C(=O)c2ccc(Nc3ncnc4cc(OC)c(OC)cc34)cc2)cc(OC)c1`, the growth is reported as 99.9%.
For `CCN(CC)CCC(CNc1ccnc2cc(Cl)ccc12)c1ccc(Cl)cc1` (stereo not given), the growth was -74.5% (active).
For `CCOC(=O)c1ccc2c(c1)nc(-c1ccc(OCc3ccccc3)c(OC)c1)n2-c1cc(C(C)(C)C)[nH]n1`, the growth was 84.3%.
With `CCCCN(CCCC)c1ccc(C(=N)c2ccc(N(CCCC)CCCC)cc2)cc1` the growth was -81.6% (active).
In the case of `COc1cc(/C=C/C(=O)c2cccc(-n3cc(-c4cc(OC)c(OC)c(OC)c4)[nH]c3=O)c2)cc(OC)c1OC`, the growth is reported as 7.42% (active).
Work on `O=C1NN(C(=O)c2ccc(Cl)cc2)C(c2ccccc2)=N/C1=C\c1ccc(F)cc1` yielded a growth of 74%.
`CCOc1cc2c(Cl)ncnc2c(OCC)c1OCC` gave a growth of 64.3%.
Compound `S=c1[nH]nc(-c2cc3ccc2CCc2ccc(cc2)CC3)n1C1CC1` has a growth of 80.2%.
With `N/C(=N\C(N)=N\c1nc2ccccc2s1)c1ccncc1` the growth was 44.6%.
`COc1cccc(CC(C)=C(c2ccc(OCCN(C)C)cc2)c2ccc(OCCN(C)C)cc2)c1` was tested, and the growth was -90.7% (active).
Compound `CC(C)(C)n1cc(-c2ccnc(NCCCNS(=O)(=O)c3ccc(C(F)(F)F)cc3)c2)c(-c2cccc(O)c2)n1` has a growth of 48.7%.
`NC(N)=N/N=C/c1ccc(-c2ccc(-c3cc(Cl)cc(Cl)c3)s2)cc1` gave a growth of 48.2%.
`CCOC(=O)c1ccc2c(c1)c1c(C)c3cccnc3c(C)c1n2C` was tested, and the growth was 49.2%.
`COc1cc(-c2nn(-c3cccc(NC(=O)c4cccc(C(F)(F)F)c4)c3)cc2-c2ccncc2)ccc1Cl` was tested, and the growth was 27.2%.
Compound `O=C(c1c[nH]c(=O)c(-c2ccccc2)c1)c1ccccc1O` has a growth of 81.1%.
For `CN1CCN(Cc2ccc(NC(=O)c3cncc(C#Cc4cnc(N)c5cnccc45)c3)cc2C(F)(F)F)CC1`, the growth was -74.8% (active).
Work on `C=C(C)[C@@H]1CC[C@]2(C(=O)N3CCNCC3)CC[C@]3(C)[C@H](CC[C@@H]4[C@@]5(C)C/C(=C/c6ccncc6)C(=O)C(C)(C)[C@@H]5CC[C@]43C)[C@@H]12` yielded a growth of 103%.
`Oc1ccc2cc(Br)ccc2c1-c1c(O)ccc2cc(Br)ccc12` showed a growth of 61.4%.
With `O=[N+]([O-])c1cccc(-c2nc3sccn3c2-c2ccnc(NCCCNS(=O)(=O)c3ccc(Cl)cc3)n2)c1` the growth was 7.02% (active).
`O=C(CCl)N(C1CCCCC1)C1CCCCC1` was tested, and the growth was 102%.
`CCOC(=O)CN1/C(=N/c2sc3c(c2C(=O)OCC)CCN(C(=O)OCC)C3)SC(=O)/C1=C\C(=O)OC` showed a growth of 92.8%.
`CCC(=O)OC1=CN2C(=NC(c3ccc(N)cc3)=CC2c2cc(OC)c(OC)c(OC)c2)S1` (stereo not given) gave a growth of 78%.
`NC1=NC(SCc2ccccc2CCl)c2ncn(Cc3ccccc3CCl)c2N1` (stereo not given) was tested, and the growth was 34.2%.
`OCc1ncc(-c2ccccc2)s1` was tested, and the growth was 106%.
`Cc1nc2cncc(C#Cc3cncc(C(=O)Nc4ccc(CN5CCN(C)CC5)c(C(F)(F)F)c4)c3)c2nc1C` was tested, and the growth was -32% (active).
In the case of `CCOC(=O)C1CCNC(=O)C1=O` (stereo not given), the growth is reported as 101%.
`CC1CCC(C)N(C)C1` (stereo not given) gave a growth of 99.7%.
Compound `COc1ccc(C(=O)c2cc(OC)c3c(c2)OCO3)cc1O` has a growth of 43.6%.
Work on `COc1cc(C(=O)/C=C/c2c(C)n([O-])c3ccc(C(F)(F)F)cc3[n+]2=O)cc(OC)c1OC` yielded a growth of 91.4%.
Compound `CCCCN(CCCC)C(=N)c1ccnc2ccccc12` has a growth of 111%.
In the case of `COc1cc2c(cc1OCCCCCn1c3ccccc3c3ccccc31)N=C[C@@H]1CCCN1C2=O`, the growth is reported as -90.3% (active).
`CCCCCCCC[C@@H](O)CC(=O)N[C@@H](CC(N)=O)C(=O)N[C@@H](CCC(N)=O)C(=O)N[C@@H](CC(=O)c1cc(C)cc(O)c1C(=O)c1c(O)cccc1O)CC(C)C` was tested, and the growth was 0.947% (active).
For `COc1ccc2[nH]c(=O)c3c4ccccc4cn3c2c1`, the growth was 28.2%.
In the case of `O=C(Nc1ccc(NCCN2CCOCC2)nc1)c1ccc([N+](=O)[O-])cc1`, the growth is reported as 94.6%.
Compound `O=C1Nc2ccc(Cl)cc2C12Nc1cc(Cl)ccc1S2` (stereo not given) has a growth of 71.5%.
Compound `COc1ccc(C2C=C(c3ccc(OC)c(OC)c3)N=C3SC=C(C)N32)c(Br)c1` (stereo not given) has a growth of 106%.
`Cc1ccc(N2CCN(C(C)C(N)=O)CC2)cc1` (stereo not given) showed a growth of 91.4%.
With `C=C(C)[C@@H]1C[C@@H]2Cc3cc(F)ccc3N1O2` the growth was 95%.
